Data taken from PubChem BioAssay AID720511 (Broad Institute, 2013).
The campaign covered roughly 350,000 compounds. About 1,300 (0.37%) were called active. This excerpt belongs to a sample that is enriched for actives. A number with no mark means an inactive call.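 The calls were made as follows: active = mean added fluorescence quench of at least 8% versus neutral control, with both replicates also reaching 8%; inconclusive = only one of the mean or replicate conditions met; inactive = mean below 8% and not both replicates reaching 8%.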

Test: F508del CFTR correction, initial screen, CFBE line, single point (AID 720511);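 also: cells transiently co-express mutant CFTR-F508del with the halide-sensitive YFP; corrector assay measuring rescue of mutant channel to the surface after 24 h compound exposure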
Conditions: CFBE cells, YFP halide quenching, at 7.58 µM, stronger effect = higher value, % fluorescence drop versus neutral controls, stimulated with forskolin plus potentiator P3

With CN(C)CCNC(=O)c1ccc(Cl)c2cc3ccccc3nc12 the activity (quench increase) was 12.3% (active).
In the case of CCOc1ccc(-c2cc(C(=O)N/N=C/c3ccc(O)cc3)c3ccccc3n2)cc1, the activity (quench increase) is reported as 12.2% (active).
For O=C(Nc1ccc(OC(F)(F)F)cc1)c1ccc2c(c1)no[n+]2[O-], the activity (quench increase) was 14.5% (active).
In the case of NC(=O)CC(NC(=O)Cc1ccc(Br)cc1)c1ccc(NC2CC3CCC2C3)c([N+](=O)[O-])c1 (stereo not given), the activity (quench increase) is reported as 10.1% (active).
With COc1ccc(CNS(=O)(=O)c2cc(-c3cc(C)no3)ccc2C(C)C)cc1 the activity (quench increase) was 10.7% (active).
For Cc1cccc(NS(=O)(=O)c2ccc(-c3cnc(C4CC4)o3)cc2)c1, the activity (quench increase) was 10% (active).

Point of comparison: C[C@@H]1CN([C@@H](C)CO)C(=O)c2cc(NS(C)(=O)=O)ccc2O[C@@H]1CN(C)C, activity (quench increase) 0.661%. Against it:
- CNC(=O)c1cccc2nc3ccccc3nc12 — lower, -0.402%
- O=C(Cn1c(NCCO)nc2ccccc21)c1ccc(Cl)cc1Cl — higher, 1.26%
- CCNC(=O)C[C@@H]1CC[C@@H](NC(=O)NC2CCCCC2)[C@H](CO)O1 — higher, 3.72%
- Cc1ccccc1-c1ccc2c(c1)O[C@H](CN(C)C)[C@@H](C)CN([C@H](C)CO)S2(=O)=O — higher, 0.748%
- C[C@H]1CN([C@@H](C)CO)C(=O)c2cc(/C=C/c3ccccc3)cnc2O[C@@H]1CN(C)C(=O)c1ccc(F)cc1 — lower, -2.58%
- COc1ccc(-c2cc(C(=O)N/N=C/c3cccnc3)c3ccccc3n2)c(OC)c1 — lower, -13%
- COc1cc(/C=N/NC(=O)c2cc(-c3ccccc3C)nc3ccccc23)cc(OC)c1O — lower, -3.23%
- C[C@@H]1CN([C@H](C)CO)C(=O)Cc2cc(NS(=O)(=O)c3ccc(F)cc3)ccc2O[C@H]1CN(C)C — lower, -0.0265%
- CC(C)(C)[S@@](=O)N1Cc2cc(C(=O)N3CCOCC3)nc(-c3cccc(-c4ccc(C#N)cc4)c3)c2[C@H]1CCO — higher, 1.68%
- Cc1noc(C)c1NC(=O)Nc1ccc2c(c1)CC(=O)N([C@@H](C)CO)C[C@H](C)[C@@H](CN(C)CC1CCCCC1)O2 — lower, 0.161%
- CCOc1c2ccc(C(=O)NCc3ccc(OC(F)(F)F)cc3)cc2nn1C — higher, 0.909%
- CCOC(=O)Cc1ncccc1C(=O)Nc1ccc(OC(F)(F)F)cc1 — lower, -3.45%
- O=C(C1CCOCC1)N1CC(=O)N2[C@H](CO)[C@@H](c3ccc(C#CC4CCCC4)cc3)[C@H]2C1 — lower, -0.867%
- NC(=O)CC(NC(=O)Cc1cccc2ccccc12)c1ccc(NCc2cc(F)ccc2F)c([N+](=O)[O-])c1 (stereo not given) — lower, 0.166%
- CC1CCCCN1CCCNc1ccc(C(CC(N)=O)NC(=O)c2ccccc2)cc1[N+](=O)[O-] (stereo not given) — lower, -1.78%
- COc1ccc(S(=O)(=O)Nc2ccc3c(c2)C(=O)N([C@H](C)CO)C[C@H](C)[C@@H](CN(C)Cc2ccc(-c4ccccc4)cc2)O3)cc1 — higher, 1.93%
- COc1ccccc1C#Cc1ccc([C@@H]2[C@@H](CO)N(C(=O)C3CC3)[C@H]2C#N)cc1 — higher, 2.81%
- CCOc1ccccc1CNS(=O)(=O)c1cc(-c2cc(C)no2)ccc1C — lower, -0.998%
- Cc1cc(-c2ccc(C)c(S(=O)(=O)NCCCN(Cc3ccccc3)C(C)C)c2)on1 — lower, 0.63%
- COc1ccc(C#Cc2ccc3c(c2)[C@]2(C(=O)N3)[C@H](C(=O)N3CCc4cc(OC)c(OC)cc4C3)[C@H]3C(=O)O[C@H](c4ccccc4)[C@H](c4ccccc4)N3[C@@H]2c2ccc(O)cc2)cc1 — lower, -2.79%
- CCC(=O)Nc1ccc2c(c1)C(=O)N(C)[C@@H]1CC[C@@H](CC(=O)NCc3ccccc3Cl)O[C@H]1CO2 — lower, -0.213%
- CC(=O)NC[C@H]1[C@@H](c2ccc(C#CC(C)C)cc2)[C@@H](CO)N1Cc1ccccn1 — lower, -0.601%
- CCCC(=O)Nc1ccc2c(c1)C(=O)N(C)C[C@@H](OC)[C@H](C)CN(C(C)=O)[C@H](C)CO2 — lower, -1.19%
- COc1ccc(CNS(=O)(=O)c2ccc(-c3cnc(C4CC4)o3)cc2)cc1 — lower, -1.13%
- Cc1cccc(CNS(=O)(=O)c2ccc(-c3cnc(C4CC4)o3)cc2)c1 — higher, 2.12%
- COc1ccc(S(=O)(=O)N(C)C[C@H]2Oc3ccc(NS(=O)(=O)c4ccc(C)cc4)cc3CC(=O)N([C@@H](C)CO)C[C@@H]2C)cc1 — lower, -1.33%
- COc1ccc2c3c(n(C)c2c1)[C@@H](CO)N(CC1CC1)CC31CCN(C(=O)c2cccc(F)c2)CC1 — lower, -0.0985%
- C[C@H]1CCCCO[C@@H](CN(C)Cc2ccccc2)[C@@H](C)CN([C@@H](C)CO)C(=O)c2cc(NC(=O)CCCN(C)C)ccc2O1 — lower, -1.18%
